From PubChem BioAssay (NCI)
Compounds without any hit were thinned out: in the full panel of roughly 83,000, 20% have a hit.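 Step 1: grow cells in 96-well plates. Step 2: add test compound at a single concentration. Step 3: incubate 48 h. Step 4: record percent growth.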 Unmarked numbers belong to inactive results. Calls of active or inactive are those of the source.

test system: SK-OV-3 ovarian; assay: NCI-60 one-dose screen, 48 h (100 = growth as untreated, 0 = no growth, -100 = all killed); conditions: 10 µM unless noted
Procedure: Growth inhibition of the SK-OV-3 human tumor cell line is measured as a screen for anti-cancer activity. Cells are grown in 96 well plates and exposed to the test compound for 48 hours. Compounds are tested at a single concentration, which is 10^-5 M for most compounds. The reported endpoint is percent growth (GI% or GIPRCNT), where numbers from 0 - 100% represent growth inhibition, and numbers from -100% - 0 represent cell death. For example, a value of 40 represents 60% growth inhibition. A value of 0 means no net growth occurred over the course of the experiment. A value of -40 indicates 40% of cells at the beginning of the experiment died by the end of the experiment. A value of -100 means all cells are dead at the end of the experiment.
NCI-60 Human Tumor Cell Lines Screen was performed using the standard one-dose NCI protocol, which is described in more detail at https://dtp.cancer.gov/discovery_development/nci-60/default.htm.
Compounds with GIPRCNT values below 10 were considered active. Activity score was based on GIPRCNT using the following formula: […]
Score is 0 for GIPRCNT values of 100 or above, 50 for GIPRCNT values of 0, and 100 for GIPRCNT values of -100.

SMILES	growth
O=C1Nc2cc(Cl)ccc2/C1=C\c1ccc(OCc2ccc([N+](=O)[O-])cc2)cc1	98%
COc1cc(/C=C/C(=O)c2cc(OC)c(OC)c(OC)c2)ccc1Oc1nc(NCCO)nc(N2CCOCC2)n1	7.04% (active)
OC1CCc2c(-c3ccc4ncnc(N5CCc6cc(F)c(Cl)cc65)c4c3)cncc21 (stereo not given)	58.1%
CCN1C(=S)N(CC)C2C1N=C(SC)N2/N=C/C=C/c1ccccc1[N+](=O)[O-] (stereo not given)	109%
C=C1CC[C@H]2[C@@](C)(CCC3OC(c4ccc(OCc5cn(C6CC(OC(C)=O)C(OC(C)=O)C(COC(C)=O)O6)nn5)cc4)OC[C@]32C)[C@@H]1/C=C/C1=CCOC1=O (stereo not given in full)	103%
COc1ccc(/C=C/C(=O)c2ccc(NC(=O)CSc3nnc(-c4ccc5nc(-c6ccc(Cl)cc6)[nH]c5c4)o3)cc2)cc1	106%
Nc1cc(-c2c[nH]c3ccc(Cl)cc23)nc2cc(-c3c[nH]c4ccc(Cl)cc34)nn12	119%
COC1CCN(Cc2ccc3c(NNC(=O)c4cnccn4)nc4cc(F)ccc4n23)C1 (stereo not given)	38.1%
COc1ccc(/C=C2\SC(=Nc3cc(C)[nH]n3)NC2=O)cc1	85.7%
C[C@@H]1CN(c2ccc3ncc(C#Cc4cncc(C(=O)Nc5ccc(CN6CCN(C)CC6)c(C(F)(F)F)c5)c4)n3n2)C[C@H](C)O1	-76.5% (active)
CC(C)(C)Nc1nc2c(OCCc3ccccc3)cccn2c1-c1ccc(O)cc1	110%
N=C1CC(=O)NN1C(=O)CSc1nc2sc3c(c2c(=O)n1-c1ccc(Cl)cc1)CCCC3	98.2%
c1ccc2c(NCCCn3ccnc3)c3oc4ccccc4c3nc2c1	16.5%
COc1cc(/C=C/C(=O)c2ccccc2)ccc1Oc1nc(NCCO)nc(N2CCOCC2)n1	99.3%
N#Cc1c(-c2ccc(Cl)cc2)nc(SCc2ccccc2)nc1N1CCNCC1	113%
Cc1cc(=O)oc2cc(OCCCOc3ccc(/C=C/C(=O)Nc4ccc(Cl)cc4)cc3)ccc12	90.4%
COc1cc2nc(-c3ccc(C)cc3)cc(OCCCNCC3CCCO3)c2cc1OC (stereo not given)	113%
c1ccc(CNc2ncnc3ccc(-c4cnc5[nH]ncc5c4)cc23)cc1	72.1%
C/C(=C(/c1ccc(Cl)cc1)c1ccc(OCCN)cc1)c1ccc(C)cc1	120%
COC(=O)c1ccc(NC(=S)N2CCc3ccc([N+](=O)[O-])cc3C2)cc1O	98.4%

SMILES	growth
COc1ccc(/C=C2\SC(=Nc3cc(C)on3)NC2=O)cc1	113%
COc1cc2nc(-c3ccc(C(F)(F)F)cc3)cc(OCCCNCC3CCCO3)c2cc1OC (stereo not given)	86.2%
NS(=O)(=O)c1cccc(Nc2nc(SCC(=O)c3ccc(Cl)cc3)nc3ccccc23)c1	103%
Cc1cc(C(NC(=O)CCCCCNc2cccc3c2C(=O)N(C2CCC(=O)NC2=O)C3=O)c2cccnc2)c(O)c2ncccc12 (stereo not given)	25.4%
CCN(CC)c1ccc(C=O)c(OCc2cn(CC(=O)Nc3ccc(Cl)cc3)nn2)c1	86.8%
C#C[C@]1(O)CC[C@H]2[C@@H]3CC=C4c5sc(Nc6ccc(Cl)cn6)nc5CC[C@]4(C)[C@H]3CC[C@@]21C	35.9%
COc1cc(/C=C/C(=O)c2cc(OC)c(OC)c(OC)c2)ccc1OCc1ccccc1	88.1%
O=C(CN1CCOCC1)NNc1ncnc2ccccc12	107%
NS(=O)(=O)c1cccc(Nc2nc(SCC(=O)c3ccc([N+](=O)[O-])cc3)nc3ccccc23)c1	73.5%
COc1cc(OC)c(C2C(Cl)C(=O)N2Nc2ncnc3ccccc23)cc1OC (stereo not given)	113%
Clc1ccc2oc3c(OCCCn4ccnc4)c4ccccc4nc3c2c1	112%
CC(=O)Oc1ccccc1C(=O)Nc1ccc(C(=O)/C=C/c2cccs2)cc1	132%
O=C(CCN1C(=O)/C(=C/c2ccccc2)SC1=S)N1CCOCC1	98.5%
COc1cc(/C=C/C(=O)c2ccc(Cl)cc2)ccc1Oc1nc(NCCO)nc(N2CCOCC2)n1	96.6%
CCOc1ccc([C@H]2C(C(=O)c3ccc(Cl)cc3)C3(N[C@@H]2c2ccccc2)C(=O)Nc2ccc(Br)cc23)cc1 (stereo not given in full)	58.6%
COc1cc(OC)c(S(=O)(=O)NNC(=O)c2ccncc2)cc1C(=O)/C=C/c1ccc(C)cc1	101%
CN(C)CCCNc1c2ccc(Cl)cc2nc2c1oc1ccc(Cl)cc12	60.5%
CC(=NNc1ncnc2ccccc12)c1ccc(S(C)(=O)=O)cc1	102%
CN(C)c1ccc(-c2c(NC(C)(C)C)nc3c(OCCc4ccccc4)cccn23)cc1	8.93% (active)
Fc1ccc(-c2nc(C(Cl)Cl)nc3cc(-c4ccccc4)nn23)cc1	-28.9% (active)
